This is a sample that favours compounds with a hit; in the whole collection about 2.3% have one here.
MCL1-BIM inh = disrupts human MCL1 binding to BIM-BH3 peptide. inhibition, % at 10.9 µM. GST-MCL1 / FITC-Bim-BH3 fluorescence polarization. AID 2057. actives 0.68% (n = 320,000);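 active = inhibition above the mean inhibition of all tested compounds plus 3 SD, set per campaign, cut at about 40% in these data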;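 note: 0% = DMSO wells and 100% = unlabeled Bim-BH3 peptide control; higher means more loss of mP so more displacement of Bim peptide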
Target sequence (Q07820 whole entry, looked up): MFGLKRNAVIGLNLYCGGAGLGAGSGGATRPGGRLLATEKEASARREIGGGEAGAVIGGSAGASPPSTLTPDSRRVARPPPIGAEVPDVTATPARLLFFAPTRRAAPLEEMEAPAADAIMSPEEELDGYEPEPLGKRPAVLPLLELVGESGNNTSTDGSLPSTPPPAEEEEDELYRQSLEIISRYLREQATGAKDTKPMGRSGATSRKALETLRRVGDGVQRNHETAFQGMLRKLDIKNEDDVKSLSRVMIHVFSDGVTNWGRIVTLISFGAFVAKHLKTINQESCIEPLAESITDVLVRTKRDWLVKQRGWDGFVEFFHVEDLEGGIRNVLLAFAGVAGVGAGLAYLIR
GLD-1 TGE inh = GLD-1-TGE RNA interaction inhibition (C. elegans); inhibition, % at 5.96 µM; actives 0.44% (n = 320,000); purified GLD-1 + fluorescein TGE RNA, fluorescence polarization; Q17339;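 active = percent inhibition above a per-plate cutoff, the plate mean of test compounds plus 3 SD, cut at about 30% in these data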;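 note: 0% = DMSO wells with GLD-1 and probe and 100% = wells lacking GLD-1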
Mcl1-Bid inh = disrupts binding of human Mcl-1 to Bid peptide. Q07820. actives 0.97% (n = 220,000). TR-FRET Mcl-1/Bid-Dy647 peptide binding, 1536-well. AID 1021. inhibition, % at 21.7 µM;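 active = compounds that cut the binding signal by more than half at the single screening dose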;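 note: His-tagged Mcl-1 with europium anti-His antibody binding Bid BH3 peptide; 0% = Mcl-1 plus peptide wells and 100% = peptide-only wells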
Mcl1-Noxa inh = Mcl-1/Noxa interaction inhibition; Q07820; TR-FRET Mcl-1/Noxa peptide binding, 2 h; inhibition, % at 21.7 µM; actives 1.5% (n = 220,000);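 active = compounds that cut the protein-peptide binding signal by more than 50% relative to plate controls in a single-dose test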;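 note: His-tagged Mcl-1 with rhodamine Noxa BH3 peptide and terbium anti-His antibody; 0% = Mcl-1 plus Noxa peptide wells and 100% = peptide-only wells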
Bim-Mcl-1 = human Bim-Mcl-1 interaction inhibition; Q07820; Bead-based flow cytometry, Bim peptide-Mcl-1 binding; inhibition, % at 10 µM; actives 0.1% (n = 190,000); in the data active = inhibition above about 40%;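 note: 0% = no compound tracer wells and 100% = peptide blocker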
Bcl-xL primary = blocks human Bcl-xL binding to Bim BH3 peptide; Q07817; GST-Bcl-xL / FITC-Bim BH3 peptide fluorescence polarization; inhibition, % at 10.9 µM; actives 0.7% (n = 320,000);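 active = inhibition above the mean of all tested compounds plus 3 SD, cutoff set per campaign, cut at about 30% in these data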;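 note: 0% = DMSO wells and 100% = unlabeled Bim-BH3 peptide competitor; inhibitors lower millipolarization by displacing the labeled peptide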
Target sequence (Q07817 whole entry, looked up): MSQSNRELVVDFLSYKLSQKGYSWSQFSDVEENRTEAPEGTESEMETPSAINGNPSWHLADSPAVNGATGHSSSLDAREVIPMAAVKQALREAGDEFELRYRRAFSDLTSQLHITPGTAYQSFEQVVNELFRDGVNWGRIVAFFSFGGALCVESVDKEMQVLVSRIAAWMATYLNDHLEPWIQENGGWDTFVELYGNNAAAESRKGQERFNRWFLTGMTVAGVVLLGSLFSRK
BCLXL inh confirm = counter-screen for MCL1 inhibitors: confirmation of human Bcl-xL inhibitors; AID 2166; inhibition, % at 10.9 µM; GST-Bcl-xL / FITC-Bim BH3 peptide FP binding; shares compounds with MCL1-BIM inh; actives 54% (n = 1,700);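 active = inhibition above a cutoff equal to the mean inhibition of all tested compounds plus 3 SD, cut at about 30% in these data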;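 note: 0% = DMSO wells and 100% = unlabeled Bim BH3 control peptide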
MCL1 inh confirm = confirmation of human MCL1 and BIM-BH3 interaction inhibitors; shares compounds with MCL1-BIM inh; GST-MCL1 / FITC-Bim-BH3 fluorescence polarization; inhibition, % at 10.9 µM; actives 61% (n = 1,700);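 active = inhibition above the average of all tested compounds plus 3 SD, cut at about 40% in these data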;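 note: 0% = DMSO wells and 100% = unlabeled Bim-BH3 control peptide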
Active calls of the source: *; . = not tested or not shown; + = active, no number.

SMILES	MCL1-BIM inh	GLD-1 TGE inh	Mcl1-Bid inh	Mcl1-Noxa inh	Bim-Mcl-1	Bcl-xL primary	BCLXL inh confirm	MCL1 inh confirm
C=CCOc1cccc(C2C(C(=O)c3ccc(C)o3)=C(O)C(=O)N2c2nccs2)c1 (stereo unspecified)	162.3*	129.8*	-73.9	7.3	2.0	144.3*	137.4*	162.4*
O=C(N/N=C/c1ccc(F)cc1)c1cc[n+]([O-])cc1	-3.5	5.6	.	.	.	2.9	.	.
O=C(O)CC(C(=O)O)N1C(=O)/C(=C/C=C/c2ccco2)SC1=S (stereo unspecified)	75.2*	12.2	-20.5	85.3*	.	41.5*	21.6	32.2
Cn1c(SCC(=O)Nc2ccc(F)cc2)nnc1C1CC1	176.3*	-2.8	.	.	.	1.9	-20.4	-35.7
O=C(N/N=C/c1ccc(F)cc1)c1cc(-c2ccco2)nc2ccccc12	64.1*	6.0	98.0*	104.4*	-1.0	10.8	32.9*	80.1*
NC(=O)C[n+]1cccc2ccccc21	+	15.9	-25.7	47.4	2.0	184.7*	101.0*	123.9*
COc1ccccc1NC(=O)c1ccccc1NS(C)(=O)=O	8.0	0.2	-2.5	4.9	0.0	-0.5	.	.
CNc1ccc2c3c(cccc13)C(=O)N(C)C2=O	+	119.0*	.	.	.	178.5*	+	+
O=C(CCc1ccc(S(=O)(=O)N2CCOCC2)cc1)Nc1ccc(F)cc1[N+](=O)[O-]	.	3.4	.	.	.	.	.	.
O=C(CC1Nc2ccccc2NC1=O)c1ccccc1 (stereo unspecified)	46.0*	-24.7	-102.8	-2.6	-8.0	14.9	-10.9	-21.2
CN(C(=O)CN1C(=O)NC(C)(c2cccc(Br)c2)C1=O)C1CCCCC1 (stereo unspecified)	82.2*	-1.6	.	.	.	8.3	3.7	0.0
COc1cccc(C(=O)Nc2ccncc2)c1	45.1*	9.8	-19.7	3.7	-1.0	6.8	-1.3	2.7
COc1ccc(OC)c2c1C(=O)c1ccccc1C2=O	+	+	-20.2	15.0	1.0	+	+	+
O=c1[nH]c(-c2ccc(F)cc2)nc2c1sc(=S)n2-c1ccccc1	6.5	-27.1	-5.6	48.5	-4.0	8.2	.	.
COc1cccc(C2C(C#N)=C(N)N(N(C)C)C3=C2C(=O)CC(C)(C)C3)c1OC (stereo unspecified)	3.9	-7.0	.	.	.	4.3	.	.
C=CCN1C=C2C(=O)C(C)(OC(=O)CCC(=O)OC)C(=O)C(Br)=C2C=C1c1ccc(OC)cc1 (stereo unspecified)	74.1*	27.6	-124.3	13.1	.	70.9*	52.0*	56.1*
O=C(Cn1[nH]c(=O)c2ccccc2c1=O)OCC(=O)c1ccccc1Cl	-1.4	3.8	.	.	.	2.6	.	.
CN(C)C(CNC(C(=O)Nc1ccc(F)cc1)c1ccccc1)c1ccccc1 (stereo unspecified)	11.8	0.7	.	.	.	2.2	.	.
Cc1ccc(-c2cc(-c3ccc(F)cc3)nc(N)c2C#N)o1	-4.2	-0.3	37.6	49.2	0.0	6.2	.	.
CCn1cc(C(=O)Nc2cccc(C(=O)OC)c2)c(=O)c2ccc(C)nc21	2.2	-2.5	.	.	.	-2.0	.	.
Cc1nc2ccsc2c(=O)n1-c1ccc(Cl)cc1	1.8	5.3	-0.5	11.7	-2.0	-1.3	.	.
O=C(Cc1ccc(Cl)cc1)Nc1ccc(N2CCCC2)cc1	6.2	3.3	-24.4	-5.9	-4.0	2.7	.	.
CN(CCC#N)S(=O)(=O)c1cc2c3c(c1)CCN3C(=O)CC2	1.1	1.6	.	.	.	1.2	.	.
O=C(Oc1ccc2c(c1)O/C(=C\c1ccncc1)C2=O)c1ccccc1	93.1*	75.4*	19.5	16.0	0.0	80.6*	23.2	54.2*
Cc1ccccc1C1C(C#N)=C2N=C(N)c3c(sc4c3CCCCC4)N2C2=C1C(=O)CC(C)(C)C2 (stereo unspecified)	53.7*	48.2*	-146.7	-124.6	2.0	54.6*	38.8*	51.0*
SMILES	MCL1-BIM inh	GLD-1 TGE inh	Mcl1-Bid inh	Mcl1-Noxa inh	Bim-Mcl-1	Bcl-xL primary	BCLXL inh confirm	MCL1 inh confirm
COC1CCN(C(=O)CC2C(=O)NCCN2CC(C)(C)C)CC1 (stereo unspecified)	50.2*	28.2	-169.5	1.6	0.0	44.6*	9.9	19.3
S=C(Nc1ccc(N2CCOCC2)cc1)Nc1ccc2nc(-c3ccco3)c(-c3ccco3)nc2c1	+	129.4*	-10.1	81.4*	-5.0	187.9*	117.6*	149.9*
O=C1NC(=O)/C(=C\c2ccc(O)cc2O)S1	50.1*	-12.0	-40.6	94.5*	2.0	31.0*	94.3*	133.0*
CCOC(=O)C1CCN(C(=O)c2ccc3nc(-c4ccc(OC)cc4)c(-c4ccc(OC)cc4)nc3c2)CC1	2.4	9.1	.	.	.	8.9	.	.
COC(=O)C1=COC(C)C2CN3CCc4c([nH]c5ccccc45)C3CC12 (stereo unspecified)	90.9*	48.0*	-30.4	9.2	25.0	88.6*	61.9*	79.7*
CCN1CC=C2C(C#N)=C(N)C(C#N)(C#N)[C@H](c3cccc(OC)c3OC)[C@H]2C1	150.6*	113.5*	.	.	2.0	136.1*	51.7*	65.0*
COC(=O)c1c(NC(=O)C2CC2)sc2c1CCN(C(C)=O)C2	-2.9	0.5	-13.0	13.0	0.0	-0.2	.	.
Cc1ccc(C2C(C(=O)c3cccs3)=C(O)C(=O)N2c2nnc(C)s2)cc1 (stereo unspecified)	86.3*	101.5*	-13.5	15.1	-1.0	96.0*	122.8*	142.7*
Cn1c(CNC(=O)CCNC(=O)c2ccccc2F)cc(=O)n(C)c1=O	6.3	-0.7	.	.	.	1.0	.	.
Cc1ccc(C(=O)O)cc1-c1ccc(/C=C2/NC(=O)N(c3ccccc3)C2=O)o1	52.3*	-0.7	26.9	69.8*	3.0	21.5	36.2*	62.8*
CCn1c(/C=C/c2ccccc2)nc2ccccc21	0.1	-2.8	1.4	22.9	3.0	3.0	.	.
S=C(Nc1ccc(-c2nc3ccccc3[nH]2)cc1)Nc1cccnc1	13.5	8.4	.	.	.	6.5	.	.
O=[N+]([O-])c1ccc(/C=C/C2=NN(c3ccccc3)C(c3ccco3)C2)cc1 (stereo unspecified)	66.9*	-20.5	-12.8	3.8	.	67.1*	93.0*	109.3*
COc1cccc(N2CC(NS(=O)(=O)c3ccc4ccccc4c3)CC2=O)c1 (stereo unspecified)	-6.8	-4.9	.	.	.	3.1	.	.
CC(/C=C1\SC(=S)N(c2ccc(C(=O)O)cc2)C1=O)=C\c1ccccc1	48.3*	5.9	21.1	84.0*	.	5.9	6.9	9.2
CCCCNC(=O)c1ccc(Cn2c(=S)[nH]c3c([nH]c4ccc(OC)cc43)c2=O)cc1	0.8	8.6	-22.7	44.5	-14.0	-2.0	.	.
CCOc1ccc(N2C(=O)/C(=C\c3ccc(OC)c(O)c3)S(=O)(=O)C2c2cccc([N+](=O)[O-])c2)cc1 (stereo unspecified)	7.0	1.2	-15.4	-11.9	2.0	5.7	.	.
CC(=O)c1cc(C#N)c(SCc2ccccc2)nc1C	3.2	3.2	-10.5	-6.3	-8.0	-1.9	.	.
COc1ccc(NC(=O)c2cc(S(=O)(=O)N3CCCCC3)ccc2OC)cc1	0.2	0.0	.	.	.	2.2	.	.
N#C/C(=C\c1cc(Cl)c(OCc2ccc(Cl)cc2)c(Cl)c1)C(N)=O	3.5	4.1	-22.0	20.7	.	2.2	.	.
